Laboratory results: PubChem BioAssay (NCI)
About 83,000 compounds went through this panel and 20% of them were active in at least one assay; those are over-represented in the sample as a whole.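 48-hour exposure, single concentration, 96-well plates; percent growth endpoint where 0 means no net growth. Active: below 10.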 Activity calls are given as the source filed them.

What was measured:
Test in all cases: NCI-60 one-dose screen, 48 h (100 = growth as untreated, 0 = no growth, -100 = all killed)
Conditions in all cases: 10 µM unless noted
HCT-15 colon = system: HCT-15 colon
HT29 colon = system: HT29 colon
SNB-75 CNS = system: SNB-75 CNS
SNB-19 CNS = system: SNB-19 CNS
U251 CNS = system: U251 CNS
PC-3 prostate = system: PC-3 prostate
SK-MEL-5 melanoma = system: SK-MEL-5 melanoma
UACC-62 melanoma = system: UACC-62 melanoma
LOX IMVI melanoma = system: LOX IMVI melanoma
SK-MEL-28 melanoma = system: SK-MEL-28 melanoma
SK-MEL-2 melanoma = system: SK-MEL-2 melanoma
EKVX NSCLC = system: EKVX NSCLC
SN12C renal = system: SN12C renal
UO-31 renal = system: UO-31 renal
TK-10 renal = system: TK-10 renal
ACHN renal = system: ACHN renal
CAKI-1 renal = system: CAKI-1 renal
A498 renal = system: A498 renal
CCRF-CEM leukemia = system: CCRF-CEM leukemia
MOLT-4 leukemia = system: MOLT-4 leukemia

Measured: growth

CCC(C)C(N)C(=O)NC(CC(C)C)C(=O)N1CCCC1C(=O)NC(Cc1c[nH]c2ccccc12)C(=O)NC(CCCCN)C(=O)NC(Cc1c[nH]c2ccccc12)C(=O)N1CCCC1C(=O)NC(Cc1c[nH]c2ccccc12)C(=O)NC(Cc1c[nH]c2ccccc12)C(=O)N1CCCC1C(=O)NC(Cc1c[nH]c2ccccc12)C(=O)NC(CCCNC(=N)N)C(=O)NC(CCCNC(=N)N)C(N)=O (stereo not given)
inactive: HCT-15 colon 106% | HT29 colon 83.5% | SNB-75 CNS 105% | SNB-19 CNS 106% | U251 CNS 112% | PC-3 prostate 91.7% | SK-MEL-5 melanoma 104% | UACC-62 melanoma 102% | LOX IMVI melanoma 98.5% | SK-MEL-28 melanoma 114% | SK-MEL-2 melanoma 108% | EKVX NSCLC 104% | SN12C renal 101% | UO-31 renal 68.1% | TK-10 renal 124% | ACHN renal 98% | CAKI-1 renal 90.4% | A498 renal 130%
active: CCRF-CEM leukemia -58.7%

COc1cc(OCc2cccc(-c3ccccc3)c2C)cc(OC)c1CN1CCCCC1C(=O)NCCOCCOCCN (stereo not given)
inactive: HCT-15 colon 87.9% | SNB-75 CNS 73.8% | SNB-19 CNS 67.9% | U251 CNS 25.7% | PC-3 prostate 74.6% | SK-MEL-5 melanoma 87.2% | UACC-62 melanoma 99.4% | SK-MEL-28 melanoma 87.7% | SK-MEL-2 melanoma 98.4% | EKVX NSCLC 85.5% | SN12C renal 87.6% | UO-31 renal 79.1% | TK-10 renal 125% | ACHN renal 98.7% | CAKI-1 renal 92.4% | A498 renal 72.9% | MOLT-4 leukemia 38.4%
active: HT29 colon 5.46% | LOX IMVI melanoma -73.7% | CCRF-CEM leukemia 1%

N#CSCc1cc(Cl)c(CSC#N)cc1Cl
active: CCRF-CEM leukemia 2.13%
inactive: HCT-15 colon 31.9% | HT29 colon 40.6% | SNB-75 CNS 47.9% | SNB-19 CNS 89% | U251 CNS 106% | PC-3 prostate 75.8% | SK-MEL-5 melanoma 48.5% | UACC-62 melanoma 71.1% | LOX IMVI melanoma 30.5% | SK-MEL-28 melanoma 87.9% | SK-MEL-2 melanoma 96.5% | EKVX NSCLC 104% | SN12C renal 41.5% | UO-31 renal 41.9% | TK-10 renal 94% | ACHN renal 45.3% | CAKI-1 renal 38.3% | A498 renal 104% | MOLT-4 leukemia 17.7%

COc1cc(C(=O)/C=C/c2c(-c3cccs3)nc3sc(C)cn23)cc(OC)c1OC
inactive: HCT-15 colon 10.4% | SNB-19 CNS 15.5% | SK-MEL-28 melanoma 21.7% | SK-MEL-2 melanoma 13.1% | EKVX NSCLC 13.4% | SN12C renal 29% | ACHN renal 12.7% | CCRF-CEM leukemia 19.5%
active: HT29 colon 3.69% | SNB-75 CNS -15.6% | U251 CNS 5.96% | PC-3 prostate 8.02% | SK-MEL-5 melanoma -56.5% | UACC-62 melanoma -38.7% | LOX IMVI melanoma 9.35% | UO-31 renal -7.93% | TK-10 renal 8.26% | CAKI-1 renal -12.7% | A498 renal -15.7%

CC(C)(C)c1ccc(C(=O)Nc2sc3c(c2C#N)CCC(=O)C3)cc1
active: HCT-15 colon -18.5% | HT29 colon 5% | SNB-75 CNS -6.69% | PC-3 prostate 8.36% | SK-MEL-5 melanoma -69.8% | UACC-62 melanoma 9.35% | SN12C renal 9.18% | UO-31 renal -99% | ACHN renal -84% | CAKI-1 renal -74.4% | CCRF-CEM leukemia 8.53%
inactive: SNB-19 CNS 14.1% | U251 CNS 16.4% | LOX IMVI melanoma 10.5% | SK-MEL-28 melanoma 28.8% | SK-MEL-2 melanoma 12.8% | EKVX NSCLC 19.1% | TK-10 renal 24.3% | A498 renal 89.8%

COC(=O)[C@@H](Cc1c[nH]c2ccccc12)NC[C@@H](O)CN1C(=O)/C(=C\c2cc(OC)c(OC)c(OC)c2)c2ccccc21
active: MOLT-4 leukemia 1.92%
inactive: HCT-15 colon 53.9% | HT29 colon 40.9% | SNB-75 CNS 58.3% | SNB-19 CNS 66.2% | U251 CNS 55.6% | PC-3 prostate 46.2% | SK-MEL-5 melanoma 59.8% | UACC-62 melanoma 49.8% | LOX IMVI melanoma 50.9% | SK-MEL-28 melanoma 85.5% | SK-MEL-2 melanoma 58.1% | EKVX NSCLC 85.7% | SN12C renal 73% | UO-31 renal 58.3% | TK-10 renal 101% | ACHN renal 75.5% | CAKI-1 renal 73.1% | A498 renal 69.5% | CCRF-CEM leukemia 20.7%

O=C(CNc1ncco1)Nc1ccc(S(=O)(=O)c2ccc(NC(=O)CNc3ncco3)cc2)cc1
inactive: SNB-75 CNS 42.1% | SNB-19 CNS 19.7% | PC-3 prostate 40.1% | SK-MEL-28 melanoma 58.1% | EKVX NSCLC 50.4% | UO-31 renal 41.1% | TK-10 renal 54.4% | ACHN renal 30.5% | A498 renal 100%
active: HCT-15 colon -49.6% | HT29 colon -93.2% | U251 CNS -92.1% | SK-MEL-5 melanoma -60.4% | UACC-62 melanoma -19.9% | LOX IMVI melanoma -81.8% | SK-MEL-2 melanoma -6.97% | SN12C renal 8.32% | CAKI-1 renal -51.6% | CCRF-CEM leukemia 0.572%

N#Cc1nn(-c2ccccn2)c(N)c1C#N
inactive: HCT-15 colon 102% | HT29 colon 86.4% | SNB-75 CNS 87.3% | SNB-19 CNS 101% | U251 CNS 103% | PC-3 prostate 95.4% | SK-MEL-5 melanoma 104% | UACC-62 melanoma 99.1% | LOX IMVI melanoma 101% | SK-MEL-28 melanoma 105% | SK-MEL-2 melanoma 93.7% | EKVX NSCLC 94% | SN12C renal 105% | UO-31 renal 91.1% | TK-10 renal 98.7% | ACHN renal 99.6% | CAKI-1 renal 92.7% | A498 renal 106% | CCRF-CEM leukemia 105%
